Assay outcomes from PubChem.
An excerpt weighted towards active compounds, which were near 7.2% of everything screened.
RE007 growth inh: less growth of the S. pombe RE007 Vpr strain; S. pombe RE007 Vpr strain, BacTiter-Glo ATP luminescence, 24 h; 0.21% of 360,000 active; Potency, µM (highest dose often 92.2 µM), inactives show top-dose activity change, negative = less growth, usual class: inhibitors; active = well fitted falling curve with a large enough effect; inconclusive = small, poorly fitted or top-dose-only effect; inactive = no such curve, though single readings can be large or run the other way; also: nearly all actives have a fitted effect of over 50% in size
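Fission yeast strain RE007, carrying one chromosomally integrated HIV-1 vpr copy, was seeded at OD 0.01 in PMG+AL medium with 23 nL pinned compound. After 24 h at 30 °C and 99% humidity, viability was read by BacTiter-Glo luminescence.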
HCV inhibitor: HCV inhibition; Huh7.5.1 HCVcc-Cre infection, luciferase reporter, 44 h; Potency, µM (titrated, usually from 41.8 µM), for the others: at the top dose activity change, negative = inhibition, most hits filed as inhibitors; 3.4% of 340,000 active; AID 651820
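Whole-lifecycle infectious HCVcc-Cre system; cells 1,000/well, compound then virus (~0.5 moi) added 4 h after plating, 44 h culture. Luciferase read 15 sec following 15 min substrate incubation, room temp.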
Sm TGR block: inhibitors of Schistosoma mansoni thioredoxin glutathione reductase | AID 485364 | Potency, µM (highest dose often 114 µM), inactives show at the top dose activity change, negative = inhibition, most hits filed as inhibitors | purified TGR, DTNB reduction, TNB absorbance 405 nm | 3% of 360,000 active | Q962Y6; also: nearly all actives have a fitted effect of over 60% in size
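Kinetic colorimetric format: TGR-catalysed, NADPH-driven DTNB reduction monitored via TNB absorbance. Enzyme dispensed at 20 nM; compound exposure 15 min at room temperature before reaction start.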
FMDV inh: foot and mouth disease virus antiviral activity; FMDV antiviral cell-based qHTS; Potency, µM (highest dose often 57.9 µM), for the others: at the top dose activity change, negative = inhibition, usual class: inhibitors; 1.2% of 410,000 active; calls by dose curve; tested in HEK293T cells; also: read-out not given here; nearly all actives have a fitted effect of over 45% in size
Lassa entry inh: Lassa virus entry inhibition | Lassa virus pseudotype entry inhibition, cell reporter | Potency, µM (highest dose often 37.9 µM), for the others: top-dose activity change, negative = inhibition, hits mostly inhibitors | 1.2% of 300,000 active; calls by dose curve; tested in HEK293 cells; also: nearly all actives have a fitted effect of over 50% in size
Marburg entry inh: inhibitors of Marburg virus binding or cell entry. Marburg virus pseudotyped entry inhibition, cell reporter. 1.8% of 300,000 active. Potency, µM (top dose mostly 37.8 µM), for the others: at the highest dose activity change, negative = inhibition, actives largely listed as inhibitors; calls by dose curve; tested in HEK293 cells
* marks the source's active call; other numbers are inactive results; ? = inconclusive; · = no result given; [ ] = another dose, or the depositor's remark. Unless noted, calls follow the shape of the dose curve; as a rule, active = well fitted curve in the direction sought with a large enough effect; inconclusive = small, poorly fitted or top-dose-only effect, or another doubt; inactive = no such curve, though single readings can be large; an effect the other way counts as inactive or inconclusive. % is scaled to controls: 0 for no effect and ±100 for the full control effect; potency is read from the fitted curve at half-maximal effect.

SMILES	RE007 growth inh	HCV inhibitor	Sm TGR block	FMDV inh	Lassa entry inh	Marburg entry inh
O=C(N/N=C/c1cc(Cl)ccc1O)c1cccnc1	37%	5µM*	-2%	8%	?	?
Cn1c(=O)n(C)c2cc(N3CCOCC3)c(NS(=O)(=O)c3cccc(C#N)c3)cc21	·	·	-5%	9%	-18%[46.1 µM]	·
CCOCc1c(C(=O)NC2=Nc3ccccc3NC(CC)=C2C(=O)OCC)oc2ccccc12	-14%	?	7%	-19%	?	?
Cc1ccccc1N/N=C/c1sc(=O)n(Cc2cccc(C(=O)O)c2)c1Cl	-11%	2%	10µM*	-25%	-18%[46.1 µM]	?
CCOc1ccc(NC(=O)c2c(NCc3cccnc3)sc3c2CCC(C)C3)cc1 (configuration not stated)	·	·	-34%	36%	8%[46.1 µM]	·
COc1ccc(OCC(=O)Nc2ccc(OC)c(S(=O)(=O)N3CCCCC3)c2)cc1	-19%	10µM*	3%	-15%	?	?
C[C@@H]1C=CCC(=O)N[C@@H](c2ccc3ccccc3c2)[C@H](C)C=CCC(=O)N[C@@H]1c1ccc2ccccc2c1	·	·	·	·	·	2.7µM*
CC(=O)c1ccc(OCC(O)CN2CCN(CC(O)COc3ccc(C(C)=O)cc3)CC2)cc1 (configuration not stated)	-10%	-12%	-1%	-26%	1%	?
CCOC(=O)c1ccc(NC(=O)COc2ccc(CNCCO)cc2OCC)cc1	0%	8.9µM*	-1%	-8%	·	10µM*
COc1cc2[nH]c3c(OC)ncnc3c2cc1OC	-9%	-13%	3%	23%	-10%	?
Cc1cc(N)n(Cc2ccc(Cl)cc2)n1	4%	4%	-2%	-2%	·	·
O=C(CCc1ccccc1)OCCN1CCOCC1	-12%	21%	8%	-9%	-14%	1%
Cc1sc2nc(C)n(/N=C/N(C)C)c(=O)c2c1C	3%	19%	9%	7%	18%	-1%
COC(=O)c1c(-c2cccs2)csc1NC(=O)c1ccc(C(C)C)cc1	·	·	0%	0%	-7%[46.1 µM]	9%[46.1 µM]
Cc1ccc(-c2csc(NC(=O)/C=C/c3cccs3)n2)cc1C	22%	11µM*	-1%	?	13%	?
O=C(Nc1ccccc1O)c1cc(S(=O)(=O)N2CCOCC2)c(Cl)cc1Cl	10%	·	-7%	16µM*	-17%[14.3 µM]	?
O=C(/C=C/c1ccccc1)Nc1nc(-c2ccncc2)cs1	16%	7.9µM*	-4%	13µM*	?	?
C[C@]12CC[C@H]3[C@@H](CC[C@]4(O)C[C@@H](O)CC[C@]34C=O)[C@@]1(O)CC[C@@H]2C1=CC(=O)OC1	-1%[18.4 µM]	0.56µM*	1%	?	·	·
O=C1OC(c2cccs2)=N/C1=C\c1ccc(-c2ccccc2Cl)o1	-7%	1%	?	-14%	-2%	1%
Cc1oc(-c2ccc(Cl)cc2)nc1CN1CCC(C(=O)NCCCN2CCN(c3cccc(Cl)c3)CC2)CC1	·	·	?	25µM*	?	?
CCOc1ccccc1NC(=O)CN1CCC(NC(=O)c2ccccc2C)CC1	-13%	?	-18%	-13%	-5%	-22%[46.1 µM]
CCCOc1ncnc2c1[nH]c1ccc(C)cc12	-21%	13µM*	10%	-23%	·	·
COc1ccc(NC(=O)Cn2c3ncccc3c(=O)n2-c2ccc(C)c(C)c2)c(OC)c1	·	·	-3%	-9%	-15%[46.1 µM]	·
OCCC1CN(Cc2nc3c(s2)CCCC3)CCN1Cc1ccccc1 (configuration not stated)	0%	-11%	35µM*	-12%	·	·
COc1ccc(N2C(=O)CC(Sc3nnnn3-c3ccc(F)cc3)C2=O)cc1 (configuration not stated)	16µM*	?	·	-11%	?	?
COC(=O)c1cccc(Cn2c(Cl)c(/C=N/Nc3ccccc3C)sc2=O)c1	2%	-8%	7.9µM*	-11%	?	-22%
CCSc1nc2ccc(OC)cc2cc1C#N	1%	10µM*	-4%	0%	13%	?
Cc1ccccc1C(=O)NC(C)c1nnc2n1CCN(Cc1ccccc1F)CC2 (configuration not stated)	·	·	·	-11%	·	·
Cc1cccc(C)c1NC(=O)N1CCC(C(N)=O)(N2CCCCC2)CC1	·	·	4%	2%	4%[46.1 µM]	-24%[46.1 µM]
